{"source": "ChEMBL document CHEMBL4513216", "about": "“Probing the Open Global Health Chemical Diversity Library for Multistage-Active Starting Points for Next-Generation Antimalarials” (ACS Infect Dis, 2020)", "note": "Out of some 69,000 compounds screened, about 8,600 (12%) showed an effect of 50% or more. This is one part of a sample in which strong results are shown more often than they occur."}
{"test_system": "Plasmodium berghei", "assay": "Screen against P. berghei liver stage (PbLuc), transformed with Luciferase, at 10uM", "assay_type": "functional, HepG2", "conditions": "tested at 10 uM", "units": {"INHIBITION": "%"}}
{"smiles": "O=C(c1ccccc1)N1CCO[C@@H]2CN(Cc3ccc[nH]3)C[C@@H]2C1", "INHIBITION": 35.8}
{"smiles": "Cc1cnn(C2CN(CC(O)COc3ccc(C#N)cc3)C2)c1", "note": "(stereo unspecified)", "INHIBITION": 72.7}
{"smiles": "N#Cc1cnc2cc(F)cc(F)c2c1NC1CCN(CC(N)=O)CC1", "INHIBITION": -71.1}
{"smiles": "CC(C)(C(=O)N1CCC(CS(N)(=O)=O)CC1)c1ccccc1F", "INHIBITION": 17.9}
{"smiles": "CC(NCC1=Cc2cc(Cl)ccc2OC1)c1nnc2n1CCCC2", "note": "(stereo unspecified)", "INHIBITION": 0.139}
{"smiles": "CNc1nc(CNC(=O)Nc2cccc(CC(F)(F)F)c2)cs1", "INHIBITION": 7.5}
{"smiles": "Cc1cc(F)ccc1N1CCCC(NC(=O)CCCn2ccnc2)C1", "note": "(stereo unspecified)", "INHIBITION": 70.1}
{"smiles": "COCc1nc2cc(NCc3ccc(C)o3)ccc2o1", "INHIBITION": 11.8}
{"smiles": "CC(=O)N1CCCN(CC(C)(O)c2cccc(C(F)(F)F)c2)CC1", "note": "(stereo unspecified)", "INHIBITION": 64.5}
{"smiles": "CC(c1nncn1C)n1cc(-c2cc(CN3CCCC3)cs2)nn1", "note": "(stereo unspecified)", "INHIBITION": 57.2}
{"smiles": "COCCNC(=O)[C@H]1C[C@@H]2CCN(c3ncccn3)C[C@@H]2O1", "INHIBITION": 25.3}
{"smiles": "CC(C)N1CCn2c(COCC3CCOCC3)cnc2C1C", "note": "(stereo unspecified)", "INHIBITION": 39.4}
{"smiles": "COc1ccc(N2CCC(N(C)C(=O)Nc3ccncc3)CC2)cc1", "INHIBITION": 52.8}
{"smiles": "CCN1CCC(CC(=O)NCCc2nc(C)c(Cl)s2)CC1", "INHIBITION": 13}
{"smiles": "c1ccc2oc(N3CCCC3Cn3cncn3)nc2c1", "note": "(stereo unspecified)", "INHIBITION": -41.1}
{"smiles": "O=C1CCCc2[nH]c(=O)c(C(=O)N(Cc3ccsc3)C3CC3)cc21", "INHIBITION": 26.43}
{"smiles": "CNC(=O)CN1CCO[C@H]2CN(CC3CCOC3)C[C@H]21", "note": "(stereo partly specified)", "INHIBITION": 8.85}
{"smiles": "O=C1COc2cc(C(=O)NS(=O)(=O)c3ccccc3F)ccc2N1", "INHIBITION": 50.4}
{"smiles": "Cc1csc(C2CCCN(C(=O)c3c(C)nn4cccnc34)C2)n1", "note": "(stereo unspecified)", "INHIBITION": -2.53}
{"smiles": "O=C(CCc1nnc2ccccn2c1=O)NCc1cccnc1", "INHIBITION": 37.3}
{"smiles": "CC(C)NC(=O)NC[C@H]1OC[C@@H](NCc2ccccc2O)[C@@H]1O", "INHIBITION": 4.59}
{"smiles": "CN(C)c1ccc(-c2cccc(-c3ccn(CCCO)n3)c2)nn1", "INHIBITION": -121}
{"smiles": "CCCN1CCc2[nH]cnc2C12CCN(C(=O)CCn1cccn1)CC2", "INHIBITION": 54.8}
{"smiles": "CCc1nnc(CN(C)CC2CCCCC2)o1", "INHIBITION": 61.1}
{"smiles": "Cc1cc(C(=O)NC(COCC(C)C)c2ccco2)no1", "note": "(stereo unspecified)", "INHIBITION": 11.9}
{"smiles": "CCOc1ccnc(N2CCCN(c3nc(CC)ns3)CC2)n1", "INHIBITION": -12.5}
{"smiles": "CSCC(CCO)Nc1nc(C(F)F)nc2ccccc12", "note": "(stereo unspecified)", "INHIBITION": -49}
{"smiles": "CSc1ccc(C(C(=O)O)N2CCCC2)cc1", "note": "(stereo unspecified)", "INHIBITION": 34.9}
{"smiles": "CC1(C)CN(C(=O)c2ncc(F)cc2F)CCC1(O)CN1CCOCC1", "note": "(stereo unspecified)", "INHIBITION": 76.3}
{"smiles": "CC(=O)N1CCn2c(COCc3csc(C)n3)cnc2C1C", "note": "(stereo unspecified)", "INHIBITION": -14.8}
{"smiles": "c1cncc(-c2nnn3c2COCC(CNCC2CCOCC2)C3)c1", "note": "(stereo unspecified)", "INHIBITION": 41.6}
{"smiles": "CCc1nc(CN(C)C2CCN(Cc3ccc(Cl)s3)C2)no1", "note": "(stereo unspecified)", "INHIBITION": 36.4}
{"smiles": "O=C(c1cc(F)ccc1O)N1CCN(C(=O)C2CCC2)CC1", "INHIBITION": 6.11}
{"smiles": "CC(C)(C)C(=O)NCCn1ccc(-c2ccncc2)n1", "INHIBITION": 11.9}
{"smiles": "O=C(Nc1ccc(-n2cccn2)cc1)N1CCOCC(O)C1", "note": "(stereo unspecified)", "INHIBITION": 53.6}
{"smiles": "O=C(O)CSc1nnc(-c2cn[nH]c2)n1-c1ccccc1Cl", "INHIBITION": 9.87}
{"smiles": "CC(C)c1cc(C(=O)NCC2CCCN(c3ncccn3)C2)n(C)n1", "note": "(stereo unspecified)", "INHIBITION": 70}
{"smiles": "Fc1cnc(N2CCCC3(CCN(Cc4ccoc4)C3)C2)nc1", "note": "(stereo unspecified)", "INHIBITION": 40.4}
{"smiles": "O=S(=O)(NCCn1ccc(-c2ccccn2)n1)C1CCCCC1", "INHIBITION": 40}
{"smiles": "COCC1CC2(CCN(Cc3ccccn3)CC2)CN1c1ncccn1", "note": "(stereo unspecified)", "INHIBITION": 8.67}
{"smiles": "Cc1c(Br)cc2c(c1C)OCC(N(C)C)C2=O", "note": "(stereo unspecified)", "INHIBITION": 24.8}
{"smiles": "O=C(CN1CCOCC1)N(c1ccccc1)c1ccccc1", "INHIBITION": 78.8}
{"smiles": "Cn1cnc2cc(C(=O)NS(=O)(=O)c3ccc(F)cc3)ccc21", "INHIBITION": 28.4}
{"smiles": "CCN(Cc1ccoc1)C(=O)C1CN(C(=O)OC(C)(C)C)C1", "INHIBITION": -26.7}
{"smiles": "CCc1cc(NCCCNS(C)(=O)=O)nc(-c2ccncc2)n1", "INHIBITION": 15.2}
{"smiles": "Cc1cc(C(F)(F)F)nn1C(C)C(=O)Nc1ccc(Cl)cn1", "note": "(stereo unspecified)", "INHIBITION": 47.4}
{"smiles": "CCOc1ncccc1CNC(=O)Nc1ccc(OC)c(OC)c1", "INHIBITION": -49.5}
{"smiles": "Cc1nc2c(c(NCC(=O)NC(C)C)n1)Cc1ccccc1OC2", "INHIBITION": 5.87}
{"smiles": "CNc1ccc(CC2CCCN(C(=O)c3cnco3)C2)nn1", "note": "(stereo unspecified)", "INHIBITION": 1.11}
{"smiles": "CN1CCOC(CNCc2ccccc2OCc2ccccn2)C1", "note": "(stereo unspecified)", "INHIBITION": -10.193}
{"smiles": "CC(C)(C)Cc1noc2ncc(C(=O)N3CCSCC3)cc12", "INHIBITION": 37.7}
{"smiles": "CCCc1nc(CN2CCCN(Cc3nccn3C)CC2)no1", "INHIBITION": 25.6}
{"smiles": "CCC(C)(C)n1nnnc1C(c1cccs1)N1CCc2ccccc21", "note": "(stereo unspecified)", "INHIBITION": 42.6}
{"smiles": "Cc1nc(CN2CCc3nc(N4CCCC4)nc(NC(C)C)c3C2)cs1", "INHIBITION": 67.4}
{"smiles": "COc1ccc(CN2C[C@@H]3CCCO[C@@H]3[C@H](NC(=O)CC3CC3)C2)cc1", "INHIBITION": -3.52}
{"smiles": "Cc1cccc(COC[C@@H]2CC[C@H]3[C@H](CCN3Cc3ccco3)O2)n1", "INHIBITION": 43.5}
{"smiles": "CCN1CCC2(COCc3c(C)nc(N(C)C)nc32)C1", "note": "(stereo unspecified)", "INHIBITION": 2.59}
{"smiles": "CC(=O)Nc1ccc(CNC(=O)CNCc2nnc(C)o2)cc1", "INHIBITION": 45.4}
{"smiles": "O=c1[nH]c2cn(-c3ccc(F)cc3)c(=O)n2n1Cc1cccc(Cl)c1", "INHIBITION": 9.48}
{"smiles": "O=C(c1cc(=O)c(OCc2ccccc2)co1)N1CCSCC1", "INHIBITION": 21.5}
{"smiles": "O=C(CC1CCCC1)N1C[C@H](OCc2ccncc2)[C@H]2OCCC[C@H]21", "INHIBITION": -32}
{"smiles": "CN1CC(c2n[nH]c(=O)n2-c2cccc(Cl)c2)CC1=O", "note": "(stereo unspecified)", "INHIBITION": 58.9}
{"smiles": "CC(NC(=O)OC(C)(C)C)c1nnc(S(=O)(=O)Cc2ccc(Cl)cc2)o1", "note": "(stereo unspecified)", "INHIBITION": -19.1}
{"smiles": "OC1(CNc2cccc(F)c2)CCNCC1", "INHIBITION": 28.5}
{"smiles": "Cc1ccc2c(c1)OCCN2C(=O)c1ccc(=O)n(C)c1", "INHIBITION": 8.48}
{"smiles": "CCc1nc(C)sc1CNC1CCN(Cc2ccccc2)C1", "note": "(stereo unspecified)", "INHIBITION": 51.1}
